{"source": "ChEMBL document CHEMBL2218924", "about": "“A broad activity screen in support of a chemogenomic map for kinase signalling research and drug discovery” (Biochem J, 2013)", "key": {"[1]": {"biological_target": "Tyrosine-protein kinase SYK (Homo sapiens) (UniProt P43405)", "details": "at 10 µM"}, "[2]": {"biological_target": "T1, Mitogen-activated protein kinase kinase kinase 7 (Homo sapiens) (UniProt O43318)", "T1 sequence (whole entry)": "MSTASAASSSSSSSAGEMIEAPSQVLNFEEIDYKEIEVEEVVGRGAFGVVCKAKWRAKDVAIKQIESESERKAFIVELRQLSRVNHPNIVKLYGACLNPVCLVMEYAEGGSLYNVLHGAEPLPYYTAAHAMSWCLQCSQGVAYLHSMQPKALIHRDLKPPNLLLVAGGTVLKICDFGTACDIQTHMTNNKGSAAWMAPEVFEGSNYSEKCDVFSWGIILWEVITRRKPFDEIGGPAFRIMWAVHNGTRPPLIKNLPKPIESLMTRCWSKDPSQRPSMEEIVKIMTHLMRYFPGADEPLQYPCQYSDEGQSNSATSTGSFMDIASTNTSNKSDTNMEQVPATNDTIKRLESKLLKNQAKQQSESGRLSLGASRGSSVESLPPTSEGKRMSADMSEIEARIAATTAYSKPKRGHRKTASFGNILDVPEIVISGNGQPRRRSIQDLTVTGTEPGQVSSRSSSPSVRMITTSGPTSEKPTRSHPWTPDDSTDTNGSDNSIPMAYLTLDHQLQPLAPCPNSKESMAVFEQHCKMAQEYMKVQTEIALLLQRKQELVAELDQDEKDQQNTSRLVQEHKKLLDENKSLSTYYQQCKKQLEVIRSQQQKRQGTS", "details": "at 1 µM"}, "[3]": {"biological_target": "T1, Mitogen-activated protein kinase kinase kinase 7 (Homo sapiens)", "details": "at 10 µM"}, "[4]": {"biological_target": "T2, Serine/threonine-protein kinase TAO1 (Homo sapiens) (UniProt Q7L7X3)", "T2 sequence (whole entry)": "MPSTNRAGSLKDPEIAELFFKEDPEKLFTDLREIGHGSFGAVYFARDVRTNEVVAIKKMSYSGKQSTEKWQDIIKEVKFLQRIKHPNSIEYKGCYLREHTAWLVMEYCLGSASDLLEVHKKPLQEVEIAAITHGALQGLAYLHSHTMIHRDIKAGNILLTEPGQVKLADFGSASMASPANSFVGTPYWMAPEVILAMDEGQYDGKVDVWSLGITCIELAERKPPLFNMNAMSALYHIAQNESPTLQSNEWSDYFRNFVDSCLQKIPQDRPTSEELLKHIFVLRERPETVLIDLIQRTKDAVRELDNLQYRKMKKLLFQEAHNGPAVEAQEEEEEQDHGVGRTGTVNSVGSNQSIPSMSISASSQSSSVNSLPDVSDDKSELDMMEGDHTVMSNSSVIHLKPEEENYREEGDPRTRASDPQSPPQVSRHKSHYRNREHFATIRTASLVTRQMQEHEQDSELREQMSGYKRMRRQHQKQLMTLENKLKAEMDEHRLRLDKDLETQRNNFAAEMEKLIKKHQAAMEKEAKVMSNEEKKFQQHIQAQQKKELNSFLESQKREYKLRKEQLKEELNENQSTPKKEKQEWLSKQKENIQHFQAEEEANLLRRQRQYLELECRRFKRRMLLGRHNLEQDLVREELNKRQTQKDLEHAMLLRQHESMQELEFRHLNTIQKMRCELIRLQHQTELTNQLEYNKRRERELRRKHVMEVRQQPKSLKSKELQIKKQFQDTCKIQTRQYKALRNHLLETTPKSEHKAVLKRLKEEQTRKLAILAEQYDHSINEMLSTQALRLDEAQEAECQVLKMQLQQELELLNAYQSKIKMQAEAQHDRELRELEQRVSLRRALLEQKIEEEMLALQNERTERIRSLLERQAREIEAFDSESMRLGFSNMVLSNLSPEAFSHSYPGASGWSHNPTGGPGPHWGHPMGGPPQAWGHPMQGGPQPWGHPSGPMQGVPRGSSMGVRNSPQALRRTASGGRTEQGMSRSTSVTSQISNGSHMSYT", "details": "at 1 µM"}, "[5]": {"biological_target": "T2, Serine/threonine-protein kinase TAO1 (Homo sapiens)", "details": "at 10 µM"}, "[6]": {"biological_target": "T3, Serine/threonine-protein kinase TAO2 (Homo sapiens) (UniProt Q9UL54)", "T3 sequence (whole entry)": "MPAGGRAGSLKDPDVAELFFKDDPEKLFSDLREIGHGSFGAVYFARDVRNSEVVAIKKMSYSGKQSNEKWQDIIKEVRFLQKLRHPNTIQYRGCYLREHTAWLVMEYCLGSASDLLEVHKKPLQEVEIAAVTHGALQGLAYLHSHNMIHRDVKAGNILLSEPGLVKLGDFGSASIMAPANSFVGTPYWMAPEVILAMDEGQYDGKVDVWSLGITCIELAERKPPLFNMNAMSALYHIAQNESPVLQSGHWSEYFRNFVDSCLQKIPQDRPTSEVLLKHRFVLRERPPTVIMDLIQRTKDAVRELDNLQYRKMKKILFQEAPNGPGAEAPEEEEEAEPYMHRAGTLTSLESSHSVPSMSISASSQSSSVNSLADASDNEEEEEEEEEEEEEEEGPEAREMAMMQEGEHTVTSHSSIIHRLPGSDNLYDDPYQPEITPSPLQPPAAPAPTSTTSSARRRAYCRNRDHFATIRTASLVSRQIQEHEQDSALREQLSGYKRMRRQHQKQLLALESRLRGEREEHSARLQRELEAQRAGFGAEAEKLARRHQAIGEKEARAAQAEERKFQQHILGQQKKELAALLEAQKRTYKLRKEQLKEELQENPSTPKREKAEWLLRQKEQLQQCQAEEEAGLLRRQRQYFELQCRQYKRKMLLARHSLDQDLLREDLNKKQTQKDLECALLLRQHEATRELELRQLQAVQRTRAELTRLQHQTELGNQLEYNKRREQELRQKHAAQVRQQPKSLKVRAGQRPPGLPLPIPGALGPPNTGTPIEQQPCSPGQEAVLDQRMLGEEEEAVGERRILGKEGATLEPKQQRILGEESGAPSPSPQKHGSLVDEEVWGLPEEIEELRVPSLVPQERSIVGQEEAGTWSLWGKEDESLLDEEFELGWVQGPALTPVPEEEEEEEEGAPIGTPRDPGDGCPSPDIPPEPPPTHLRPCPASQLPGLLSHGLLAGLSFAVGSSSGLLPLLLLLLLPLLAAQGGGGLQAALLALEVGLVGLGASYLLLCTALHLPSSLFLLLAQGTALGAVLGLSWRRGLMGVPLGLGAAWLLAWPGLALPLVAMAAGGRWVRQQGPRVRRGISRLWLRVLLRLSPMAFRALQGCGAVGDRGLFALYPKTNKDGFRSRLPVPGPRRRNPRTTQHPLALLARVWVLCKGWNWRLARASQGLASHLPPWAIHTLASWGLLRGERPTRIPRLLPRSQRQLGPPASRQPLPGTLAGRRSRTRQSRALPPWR", "details": "at 1 µM"}, "[7]": {"biological_target": "T3, Serine/threonine-protein kinase TAO2 (Homo sapiens)", "details": "at 10 µM"}, "[8]": {"biological_target": "T4, Serine/threonine-protein kinase TAO3 (Homo sapiens) (UniProt Q9H2K8)", "T4 sequence (whole entry)": "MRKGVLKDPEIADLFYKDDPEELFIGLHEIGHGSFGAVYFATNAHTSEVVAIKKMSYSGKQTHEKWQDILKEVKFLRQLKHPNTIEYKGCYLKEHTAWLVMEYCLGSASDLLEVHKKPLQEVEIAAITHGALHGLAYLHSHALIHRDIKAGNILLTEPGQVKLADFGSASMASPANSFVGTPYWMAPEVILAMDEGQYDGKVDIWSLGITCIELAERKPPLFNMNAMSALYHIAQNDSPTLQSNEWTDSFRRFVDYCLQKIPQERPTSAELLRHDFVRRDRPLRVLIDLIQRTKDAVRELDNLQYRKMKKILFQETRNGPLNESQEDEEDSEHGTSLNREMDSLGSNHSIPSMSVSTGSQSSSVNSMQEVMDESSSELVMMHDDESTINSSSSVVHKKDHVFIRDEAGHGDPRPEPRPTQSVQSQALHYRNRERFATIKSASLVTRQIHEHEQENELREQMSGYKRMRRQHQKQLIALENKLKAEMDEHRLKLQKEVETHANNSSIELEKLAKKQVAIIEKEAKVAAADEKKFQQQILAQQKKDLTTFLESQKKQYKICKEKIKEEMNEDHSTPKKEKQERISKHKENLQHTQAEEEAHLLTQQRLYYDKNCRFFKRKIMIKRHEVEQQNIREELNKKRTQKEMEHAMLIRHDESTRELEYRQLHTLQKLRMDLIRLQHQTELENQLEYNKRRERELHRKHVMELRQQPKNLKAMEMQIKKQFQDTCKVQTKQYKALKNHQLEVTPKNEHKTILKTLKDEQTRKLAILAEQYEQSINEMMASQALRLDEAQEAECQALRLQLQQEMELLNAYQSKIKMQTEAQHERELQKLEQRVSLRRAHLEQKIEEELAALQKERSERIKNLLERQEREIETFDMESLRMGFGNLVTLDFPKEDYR", "details": "at 1 µM"}, "[9]": {"biological_target": "T4, Serine/threonine-protein kinase TAO3 (Homo sapiens)", "details": "at 10 µM"}, "[10]": {"biological_target": "T5, Serine/threonine-protein kinase TBK1 (Homo sapiens) (UniProt Q9UHD2)", "T5 sequence (whole entry)": "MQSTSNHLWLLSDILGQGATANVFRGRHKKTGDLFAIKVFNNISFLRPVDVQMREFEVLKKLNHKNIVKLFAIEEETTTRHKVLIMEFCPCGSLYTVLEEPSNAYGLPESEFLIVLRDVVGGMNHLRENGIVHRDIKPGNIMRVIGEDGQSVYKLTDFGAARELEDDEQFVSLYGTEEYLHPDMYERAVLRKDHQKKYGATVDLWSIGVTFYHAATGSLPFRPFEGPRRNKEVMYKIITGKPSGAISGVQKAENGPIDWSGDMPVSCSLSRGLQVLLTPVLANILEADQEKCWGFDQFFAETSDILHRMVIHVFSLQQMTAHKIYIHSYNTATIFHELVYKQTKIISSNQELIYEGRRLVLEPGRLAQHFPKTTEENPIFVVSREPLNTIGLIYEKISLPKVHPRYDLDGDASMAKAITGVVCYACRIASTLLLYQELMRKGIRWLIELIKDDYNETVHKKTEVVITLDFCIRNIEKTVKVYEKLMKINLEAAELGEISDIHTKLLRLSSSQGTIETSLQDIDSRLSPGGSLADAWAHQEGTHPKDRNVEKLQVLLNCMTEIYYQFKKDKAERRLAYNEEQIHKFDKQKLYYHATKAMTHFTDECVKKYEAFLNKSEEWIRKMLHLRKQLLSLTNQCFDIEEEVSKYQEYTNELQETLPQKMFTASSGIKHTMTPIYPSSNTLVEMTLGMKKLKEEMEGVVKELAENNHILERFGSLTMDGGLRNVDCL", "details": "at 1 µM"}}, "data": [{"molecule": "O=[N+]([O-])c1ccc(-c2nc(-c3ccc(F)cc3)c(-c3ccncc3)[nH]2)cc1", "values": [{"measurement": "residual activity", "setting": "[1]", "value": 107, "unit": "%"}, {"measurement": "residual activity", "setting": "[2]", "value": 104, "unit": "%"}, {"measurement": "residual activity", "setting": "[3]", "value": 91, "unit": "%"}, {"measurement": "residual activity", "setting": "[4]", "value": 97, "unit": "%"}, {"measurement": "residual activity", "setting": "[5]", "value": 91, "unit": "%"}, {"measurement": "residual activity", "setting": "[6]", "value": 109, "unit": "%"}, {"measurement": "residual activity", "setting": "[7]", "value": 103, "unit": "%"}, {"measurement": "residual activity", "setting": "[8]", "value": 98, "unit": "%"}, {"measurement": "residual activity", "setting": "[9]", "value": 96, "unit": "%"}, {"measurement": "residual activity", "setting": "[10]", "value": 87, "unit": "%"}]}]}
